Among all 330,000 compounds or so, about 660 (0.2%) were called active.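 How the source made its calls: active means inhibition of at least 40% at 10 µM in the primary screen; inactive means the rest.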 The full list was thinned out, with actives kept by preference.
Test system: intestinal alkaline phosphatase [Mus musculus]
Test: mouse intestinal phosphatase enzyme inhibition – biochemical, luminescence, uHTS, primary screen (AID 2806);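 further: plate controls were DMSO with enzyme for no effect and no enzyme wells for full effect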
Conditions: purified mouse IAP, CDP-Star luminescence, 30 min; at 10 µM; stronger effect = higher value

**Q.** For `O=C1NC(=O)N(Cc2ccco2)C(=O)/C1=C\c1ccc(-c2ccc(F)cc2)o1`, which inhibition is on record?
**A.** 64.1% (active)

**Q.** With `O=C1NC(=O)N(CCc2ccc(F)cc2)C(=O)/C1=C/C=C/c1ccccc1` as the compound, how does the inhibition read?
**A.** 1.6% (inactive)

**Q.** How did the inhibition turn out when `Cc1cc(C(=O)OCC(=O)Nc2c(F)cccc2F)c(C)n1C1CC1` was run?
**A.** 7.2% (inactive)

**Q.** Which inhibition does the source give for `CSc1ccc(C(=O)C2CCCN(Cc3ccn[nH]3)C2)cc1` (stereo not given) here?
**A.** -3.6% (inactive)

**Q.** With `Oc1ccc2c3c1OC1[C@H](O)CC[C@@]4(O)[C@@H](C2)N(CC2CC2)CC[C@]314` (stereo not given in full) as the compound, how does the inhibition read?
**A.** 1.2% (inactive)

**Q.** With `COc1ccc(N2C(=O)/C(=C/c3ccco3)C(=O)NC2=S)cc1` as the compound, how does the inhibition read?
**A.** 42.1% (active)

**Q.** Which inhibition does the source give for `O=C1NC(=O)N(c2ccccc2)C(=O)/C1=C/c1ccc([N+](=O)[O-])s1` here?
**A.** 26.5% (inactive)

**Q.** For `COC(=O)C1=C(c2cc3ccccc3s2)C[C@@H]2CC[C@H]1N2C(=O)NCc1cccc2ccccc12`, which inhibition is on record?
**A.** 1% (inactive)

**Q.** `COc1cccc(N2C(=O)NC(=O)/C(=C\c3ccc([N+](=O)[O-])s3)C2=O)c1` was tested. Which inhibition did it give?
**A.** 34.9% (inactive)

**Q.** `O=Cc1cn(Cc2ccc(F)cc2Cl)c2ccccc12` was tested. Which inhibition did it give?
**A.** -2% (inactive)

**Q.** With `O=C(O)COc1ccccc1/C=C1\C(=O)NC(=O)N(CCC2=CCCCC2)C1=O` as the compound, how does the inhibition read?
**A.** 0.6% (inactive)

**Q.** With `CNCC(O)c1cc(F)c(OCc2ccccc2)c(OCc2ccccc2)c1F` (stereo not given) as the compound, how does the inhibition read?
**A.** 5.2% (inactive)

**Q.** `O=C1NC(=O)N(Cc2ccco2)C(=O)/C1=C\c1cccn1CCOc1ccccc1` was tested. Which inhibition did it give?
**A.** 40.7% (active)

**Q.** `COc1ccc2c(c1)[C@]13CCCCC1C(C2)N(C)CC3` (stereo not given in full) was tested. Which inhibition did it give?
**A.** 0.8% (inactive)

**Q.** For `CC1CCCCN1Cc1cccnc1` (stereo not given), which inhibition is on record?
**A.** 0.7% (inactive)

Reference: PubChem BioAssay AID2806 (Sanford-Burnham Center for Chemical Genomics, 2010)
